# Measurements taken from the supplement of paper PMC4683952.
# Where a name gives a salt, the structure may show the parent alone. Hit rate of the full screen: of about 1,200 compounds, about 50 (4%) showed activity. This is one part of a sample in which actives are shown more often than they occur. A number with no mark means an inactive call. Rule as the data show it: all actives reach 1.3 or more but so do some inactives.
# Test system: Lgr5 (MarsCy1-Lgr5-EGFP, U2OS)
# Assay: cell-surface Lgr5 expression (SCi1 fluorescence, background-subtracted) relative to WT DMSO (fold of DMSO control); higher = more Lgr5 at the plasma membrane, active = hit call of the paper
# Conditions: U2OS MarsCy1-Lgr5-EGFP stable; treatment time: overnight; 16 µM; library: Johns Hopkins Clinical Compound Library
row,SMILES,cell-surface Lgr5 expression
1,NCCCC(N)(C(=O)O)C(F)F (racemic),1.18
2,[Br-].[K+] [Potassium bromide],0.93
3,CCOC(=O)[C@H](CCc1ccccc1)N[C@H]1CCc2ccccc2N(CC(=O)O)C1=O [Benazepril hydrochloride],0.872
4,O=S(=O)(O)CCS [Mesna (2-Mercaptoethanesulfonic acid)],0.844
5,O=S(=O)(O)CCS [Mesna (2-Mercaptoethane Sulfonic Acid Sodium Salt)],0.815
6,O=P([O-])(O)O.[Na+] [Sodium phosphate monobasic],1.11
7,[Na+].[O]=[Bi](=[O])[O-] [Sodium bismuthate],0.965
8,"CC1=C(C/C=C(\C)CCC[C@H](C)CCC[C@H](C)CCCC(C)C)C(=O)c2ccccc2C1=O [Vitamin K1 (Phylloquinone, phytonadione)]",0.865
9,NS(=O)(=O)c1cc2c(cc1C(F)(F)F)NC(Cc1ccccc1)NS2(=O)=O (centres undefined) [Bendroflumethiazide],1.02
10,"CCCC(O)C(CC)CO (centres undefined) [Ethohexadiol (2-Ethyl-1,3-hexanediol)]",1.04
11,Clc1ccc(CO/N=C(\Cn2ccnc2)c2ccc(Cl)cc2Cl)c(Cl)c1 [Oxiconazole nitrate],0.871
12,O=[N+]([O-])c1ccc(/C=N/O)o1 [Nifuroxime],0.992
13,O.[Al+3].[Al+3].[Cl-].[OH-].[OH-].[OH-].[OH-].[OH-] [Aluminum chlorohydrate],0.754
14,Cc1onc(-c2ccccc2)c1C(=O)N[C@@H]1C(=O)N2[C@@H]1SC(C)(C)[C@@H]2C(=O)O [Oxacillin],0.726
15,CCC(=O)[C@@]1(C)[C@H](C)C[C@H]2[C@@H]3CCC4=CC(=O)C=C[C@]4(C)[C@H]3[C@@H](O)C[C@@]21C [Rimexolone],1.39 (active)
16,C[C@H]1C[C@@H]2[C@H]([C@@H](O)C[C@@]3(C)[C@H]2CC[C@]3(O)C(=O)CO)[C@@]2(C)C=CC(=O)C=C12 [Methylprednisolone (6-alpha-Methylprednisolone)],1.12
17,"C[C@]12C=CC(=O)C=C1CC[C@@H]1[C@@H]2[C@@H](O)C[C@@]2(C)[C@H]1CC[C@]2(O)C(=O)COP(=O)(O)O [Prednisolone 21-phosphate, disodium salt]",1.41 (active)
18,CC1(C)O[C@@H]2C[C@H]3[C@@H]4CCC5=CC(=O)C=C[C@]5(C)[C@H]4[C@@H](O)C[C@]3(C)[C@]2(C(=O)CO)O1,1.44 (active)
19,C[C@]12C=CC(=O)C=C1CC[C@@H]1[C@@H]2[C@@H](O)C[C@@]2(C)[C@H]1CC[C@]2(O)C(=O)COP(=O)(O)O [Prednisolone sodium phosphate],1.25
20,N[C@H]1C(O)O[C@H](CO)[C@@H](O)[C@@H]1O (some centres undefined) [Glucosamine],1.06
21,c1ccc(Cc2nc3ccccc3[nH]2)cc1 [Bendazol (2-Benzylbenzimidazole)],1.05
22,N=C(N)N1Cc2ccccc2C(O)C1 (centres undefined) [4-Hydroxydebrisoquin],1.07
23,Cc1cc2nc3c(=O)[nH]c(=O)nc-3n(C[C@H](O)[C@H](O)[C@H](O)COP(=O)(O)OP(=O)(O)OC[C@H]3O[C@@H](n4cnc5c(N)ncnc54)[C@H](O)[C@@H]3O)c2cc1C [Flavin adenine dinucleotide],1.01

row,SMILES,cell-surface Lgr5 expression
1,CCOc1ccc(NC(=O)CC(C)O)cc1 (centres undefined) [Bucetin],1.29
2,CCCCOc1ccc(CC(=O)NO)cc1 [Bufexamac],1.82 (active)
3,CCOc1ccc(NC(C)=O)cc1 [Phenacetin (acetophenetidin)],1.24
4,Cc1c(C)c2c(c(C)c1O)CCC(C)(COc1ccc(CC3SC(=O)NC3=O)cc1)O2 (centres undefined) [Troglitazone],1.09
5,Oc1cccc(O)c1O [Pyrogallol],1.15
6,CC(=O)OCC(=O)[C@@]1(O)CC[C@H]2[C@@H]3CCC4=CC(=O)CC[C@]4(C)[C@@]3(F)[C@@H](O)C[C@@]21C,1.35 (active)
7,CC1(C)O[C@@H]2C[C@H]3[C@@H]4CCC5=CC(=O)CC[C@]5(C)[C@@]4(F)[C@@H](O)C[C@]3(C)[C@]2(C(=O)CCl)O1 [Halcinonide],1.71 (active)
8,CC(=O)OCC(=O)[C@@]1(O)CC[C@H]2[C@@H]3CCC4=CC(=O)C=C[C@]4(C)[C@@]3(Cl)[C@@H](Cl)C[C@@]21C [Dichlorisone acetate],1.55 (active)
9,Nc1ccn([C@@H]2CS[C@H](CO)O2)c(=O)n1 [Lamivudine],0.724
10,COc1cc2c(cc1OC)C(=O)C(CC1CCN(Cc3ccccc3)CC1)C2 (centres undefined) [Donepezil hydrochloride],0.531
11,C[N+](C)(C)CCO.O=C([O-])CC(O)(CC(=O)O)C(=O)O [Choline dihydrogen citrate],0.803
12,CCOC(=O)[C@H](CCc1ccccc1)N[C@@H](C)C(=O)N1Cc2ccccc2C[C@H]1C(=O)O [Quinapril],1.13
13,O=C([O-])[O-].[Li+].[Li+] [Lithium carbonate],0.278
14,N=C(N)NC(=N)NCCc1ccccc1 [Phenformin hydrochloride],0.756
15,O=S(=O)([O-])[O-].[Fe+2] [Ferrous sulfate],0.888
16,CCCOc1ccc(C(=O)OCCN(CC)CC)cc1N [Proparacaine],1.22
17,CCN(CC)CCOc1ccc2c(c1)C(=O)c1cc(OCCN(CC)CC)ccc1-2 [Tilorone dihydrochloride],1.62 (active)
18,CCCCOc1cc(C(=O)OCCN(CC)CC)ccc1N [Benoxinate],0.987
19,Cl.Cl.NCCN [Ethylenediamine dihydrochloride],1.05
20,COC(=O)[C@H](Cc1ccccc1)NC(=O)[C@@H](N)CC(=O)O [Aspartame],0.834
21,C[C@H](CCC(=O)O)[C@H]1CC[C@H]2[C@@H]3[C@@H](O)C[C@@H]4C[C@H](O)CC[C@]4(C)[C@H]3CC[C@]12C [Ursodiol (Ursodeoxycholic acid)],0.801
22,"Nc1nc2[nH]cnc2c(=S)[nH]1 [Thioguanine (2-amino,6-mercaptopurine)]",0.849
23,S=c1[nH]cnc2nc[nH]c12 [6-Mercaptopurine monohydrate],1.67 (active)

row,SMILES,cell-surface Lgr5 expression
1,COc1ccc(CN2CCN(C(c3ccc(F)cc3)c3ccc(F)cc3)CC2)c(OC)c1OC [Lomerizine HCl],1.15
2,O=C[O-].[Na+] [Sodium formate],0.903
3,C=N[C@@H](C(=O)N[C@@H]1C(=O)N2[C@@H]1SC(C)(C)[C@@H]2C(=O)O)c1ccccc1 [Metampicillin],0.953
4,N.N.O=S(=O)(O)O [Ammonium sulfate],0.987
5,COc1ccc2cc3[n+](cc2c1OC)CCc1cc2c(cc1-3)OCO2 [Berberine],1.64 (active)
6,COc1ccc2cc3[n+](cc2c1OC)CCc1cc2c(cc1-3)OCO2 [Berberine bisulfate],1.47
7,O.O.O.O.O.O.[Cl-].[Cl-].[Sr+2] [Strontium chloride hexahydrate],1.29
8,COc1cccc2c1C(=O)c1c(O)c3c(c(O)c1C2=O)C[C@@](O)(C(=O)CO)C[C@@H]3O[C@H]1C[C@H](N)[C@H](O)[C@H](C)O1 [Doxorubicin],0.634
9,"O=C(Nc1ccc(Cl)cc1)Nc1ccc(Cl)c(Cl)c1 [Trilocarban (3,4,4'-Trichlorocarbanilide, 99%)]",0.931
10,COc1ccccc1OCC(O)CO (centres undefined) [Guaifenesen (Guaiacol glyceryl ether)],1.11
11,C=CCOc1ccccc1OCC(O)CNC(C)C (centres undefined) [Oxprenolol],1.42 (active)
12,CC(C)NCC(O)COc1cccc2ccccc12 (centres undefined) [Propranolol],1.07
13,COc1ccccc1OCC(O)CO (centres undefined) [Guaifenesin],1.27
14,COC(=O)CCc1ccc(OCC(O)CNC(C)C)cc1 (centres undefined) [Esmolol],1.29
15,Nc1nc(O)c2ncn(CCC(CO)CO)c2n1 [Penciclovir],0.791
16,CC(=O)[O-].CC(=O)[O-].[Mg+2] [Magnesium acetate],0.917
17,CN(C(=O)C(Cl)Cl)c1ccc(OC(=O)c2ccco2)cc1 [Diloxanide furoate],1.05
18,CC1(C)S[C@@H]2[C@H](NC(=O)C3(N)CCCCC3)C(=O)N2[C@H]1C(=O)O [Cyclacillin],0.994
19,CC(=O)N(O)CCCCCNC(=O)CCC(=O)N(O)CCCCCNC(=O)CCC(=O)N(O)CCCCCN [Deferoxamine mesylate],0.865
20,"Nc1ccc(C(=O)O)cc1 [4-Aminobenzoic acid, sodium salt,99%]",0.905
21,"NS(=O)(=O)c1ccc(C(=O)O)cc1 [Carzenide (4-Carboxybenzenesulfonamide, 97%)]",1.3 (active)
22,CCCN(CCC)S(=O)(=O)c1ccc(C(=O)O)cc1 [Probenecid],1.01
23,Oc1c(I)cc(Cl)c2cccnc12 [Clioquinol],1.18
